Test results as given in PubChem BioAssay.

Tested on: not listed separately
Assay: small-molecule binders of probe aInhba, primary screen, biochemical, small-molecule microarray, 635/667 nm fluorescence (AID 1148);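 also: score merges 667nm spot fluorescence with signal-to-noise for antibody binding to printed compounds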
Settings: higher = more signal

Structure (SMILES)	composite z-score
CCOC(=O)[C@H](CC(C)C)NC(=O)CCC1CC(OC(=O)NCCc2ccc(F)cc2)CC2(CCCC(COC(=O)NCCc3ccc(Cl)cc3)O2)O1 (some centres not stated)	-0.125
CC(=O)Nc1ccc([C@@H]2N[C@H](C(=O)O)CC[C@H]2C)cc1	-0.101
CCOC(=O)NN=C1C[C@@H](O)[C@@H](O)[C@@H]2[C@@H]3C(=O)N(c4cccc(Oc5ccccc5)c4)C(=O)[C@@H]3CC[C@H]12	-0.129
Cc1ccc(S(=O)(=O)N[C@H]2COC(=O)CC=C[C@H](C)[C@@H](NS(=O)(=O)c3ccc(C)cc3)COC(=O)CC=C[C@@H]2C)cc1	-0.0645
CC1O[C@H]2C3=C(C(=O)[C@@H]4O[C@@H]4[C@H]3O)[C@@H]1C1[C@@H](C)OC=C3[C@H](O)C4O[C@@H]4C(=NOCc4ccccc4)[C@]312 (some centres not stated)	-0.0963
C[C@@H](c1ccccc1)N1C(=O)[C@H]2[C@H]3[C@H](O)[C@H](O)CC(=NO[C@@H]4O[C@H](CO)[C@@H](O)[C@H](O)[C@H]4O)[C@@H]3CC[C@H]2C1=O	-0.0626
CON=C(C)CCC(=O)OC[C@H]1O[C@H](c2ccccc2)C=C[C@@H]1Oc1ccc(OC)cc1	-0.0963
COC(=O)[C@H](C)NC(=O)CCC1CC(OC(=O)NCc2ccc3c(c2)OCO3)CC2(CCCC(COC(=O)NCC(c3ccccc3)c3ccccc3)O2)O1 (some centres not stated)	-0.0719
COC(=O)[C@H](C)NC(=O)CCC1CC(OC(=O)NCCc2ccc(F)cc2)CC2(CCCC(COC(=O)NCCC(C)C)O2)O1 (some centres not stated)	0.0047
O=C1[C@H]2[C@H]3[C@H](O)[C@H](O)CC(=NOCc4ccccc4)[C@@H]3CC[C@H]2C(=O)N1c1ccc(F)cc1F	-0.104
CC(C)=CCCC(C)=CCON=C1C[C@@H](O)[C@@H](O)[C@@H]2[C@@H]3C(=O)N(C4CCCCC4)C(=O)[C@@H]3CC[C@@H]12	-0.0719
CC(C)CON=C1C[C@@H](O)[C@@H](O)[C@@H]2[C@@H]3C(=O)N(Cc4ccc5c(c4)OCO5)C(=O)[C@@H]3CC[C@H]12	-0.0589
CCOC(=O)[C@H](Cc1ccccc1)NC(=O)CCC1CC(OC(=O)NCc2ccc3c(c2)OCO3)CC2(CCCC(COC(=O)NCCc3ccccc3OC)O2)O1 (some centres not stated)	-0.0937
Cc1cc2c(c(=O)o1)[C@@H](O)[C@H]1O[C@H]1C2=O	0.0073
CC(=O)O[C@H]1C2=CO[C@H](C)[C@H]3[C@H]4C5=C([C@H](O)[C@H]6O[C@H]6C5=O)[C@H](OC4C)[C@@]23C(=O)[C@@H]2O[C@@H]21 (some centres not stated)	-0.292
CCOC(=O)[C@H](Cc1ccccc1)NC(=O)CCC1CC(OC(=O)NCc2cccc3ccccc23)CC2(CCCC(COC(=O)NCc3ccccc3)O2)O1 (some centres not stated)	-0.0259
CO[C@@H]1COC(=O)[C@@H](C)COC(=O)[C@@H](C)NC(=O)CC=C[C@@H]1C	-0.246
CCOC(=O)[C@H](Cc1ccccc1)NC(=O)CCC1CC(OC(=O)NCc2ccc3c(c2)OCO3)CC2(CCCC(COC(=O)NCCC(C)C)O2)O1 (some centres not stated)	0.0471
COc1ccc(COC(=O)NN=C2C[C@@H](O)[C@@H](O)[C@@H]3[C@@H]4C(=O)N(C5CCCCC5)C(=O)[C@@H]4CC[C@H]23)cc1	-0.337
CCC1=NOC(CCC2CC(OC(=O)NCc3cccc4c3OCO4)CC3(CCCC(COC(=O)NCCc4ccccc4OC)O3)O2)C1 (configuration not stated)	-0.152
COC(=O)CC=C[C@@H](C)[C@@H](C=NO[C@@H]1O[C@H](COC(C)=O)[C@@H](OC(C)=O)[C@H](OC(C)=O)[C@H]1OC(C)=O)NS(=O)(=O)c1ccc(C)cc1	0.0086
CCOC(=O)[C@H](CC(C)C)NC(=O)CCC1CC(OC(=O)NCc2ccc3c(c2)OCO3)CC2(CCCC(COC(=O)NCCCN3CCCC3=O)O2)O1 (some centres not stated)	0.0154
O=C1C2=CC[C@H]3C(=O)N(c4cccc(Oc5ccccc5)c4)C(=O)[C@H]3[C@H]2[C@H](O)[C@@H]2O[C@H]12	-0.239
COC(=O)[C@H](C)NC(=O)CCC1CC(OC(=O)NCc2ccc3c(c2)OCO3)CC2(CCCC(COC(=O)NCc3cccc(C(F)(F)F)c3)O2)O1 (some centres not stated)	0.0852
CO[C@H]1COC(=O)CC=C[C@H](C)[C@@H](OC)COC(=O)[C@@H](C)NC(=O)CC=C[C@@H]1C	-0.233

Molecular target: Torsin-1A (Homo sapiens) (UniProt O14656)
Assay: torsin A binders from cell lysate, primary screen, small-molecule microarray, wild-type, 635/667 nm (AID 1149)
Settings: COS7 hTOR1A-WT lysate, 635 nm fluorescence, higher = more signal

Chain of Torsin-1A (Homo sapiens) (O14656 whole entry, looked up): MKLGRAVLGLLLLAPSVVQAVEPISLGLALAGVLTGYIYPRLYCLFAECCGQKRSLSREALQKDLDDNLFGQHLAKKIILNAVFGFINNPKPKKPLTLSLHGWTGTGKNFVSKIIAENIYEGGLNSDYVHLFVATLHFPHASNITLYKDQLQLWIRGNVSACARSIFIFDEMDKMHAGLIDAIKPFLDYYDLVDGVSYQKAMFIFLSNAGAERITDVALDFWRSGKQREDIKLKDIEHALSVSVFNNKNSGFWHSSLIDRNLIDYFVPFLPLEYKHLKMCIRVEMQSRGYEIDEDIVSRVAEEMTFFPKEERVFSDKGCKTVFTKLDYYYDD

Structure (SMILES)	composite z-score
CO[C@H]1COC(=O)[C@@H](Cc2ccccc2)NC(=O)[C@@H](C)COC(=O)CCC[C@@H]1C	0.656
CCOC(=O)[C@H](CC(C)C)NC(=O)CCC1CC(OC(=O)NCCc2ccc(F)cc2)CC2(CCCC(COC(=O)NCCc3ccccc3OC)O2)O1 (some centres not stated)	0.0877
CCc1cc2c(nc1CC)CCN(CCC(C)=NO[C@H](C)c1cn([C@H](CO)Cc3ccccc3)nn1)C2	1.49
CO[C@H]1COC(=O)CC=C[C@@H](C)[C@H](NS(=O)(=O)c2ccc(C)cc2)COC(=O)CCC[C@@H]1C	0.815
C=Cc1ccc([C@H]2N[C@H](C(=O)O)CC[C@@H]2C)cc1	-0.188
CO[C@H]1COC(=O)[C@@H](C)COC(=O)[C@H](COCc2ccccc2)NC(=O)CC=C[C@H]1C	0.436
CCOC(=O)[C@H](CC(C)C)NC(=O)CCC1CC(OC(=O)NCc2cccc3ccccc23)CC2(CCCC(COC(=O)NCCC(C)C)O2)O1 (some centres not stated)	-0.0418
CO[C@H]1COC(=O)CC=C[C@@H](C)[C@H](OC)COC(=O)[C@@H]2CCCN2C(=O)CC=C[C@@H]1C	1.72
O=C1[C@H]2[C@H]3[C@H](O)[C@H](O)CC(=NOCc4ccccc4)[C@H]3CC[C@H]2C(=O)N1Cc1ccc2c(c1)OCO2	0.0874
Cc1ccc(S(=O)(=O)NC(CCc2ccccc2)CC(=O)C(C)(C)C)cc1 (configuration not stated)	0.511
O=C1C=C[C@@H](O)[C@@H]2[C@@H]3C(=O)N(C[C@@H]4CCCO4)C(=O)[C@@H]3CC[C@@H]12	0.294
CC(C)=CCCC(C)=CCON=C1C[C@@H](O)[C@@H](O)[C@@H]2[C@@H]3C(=O)N(Cc4ccccc4)C(=O)[C@@H]3CC[C@@H]12	0.925
CCOC(=O)[C@H](CC(C)C)NC(=O)CCC1CC(OC(=O)NCCc2ccc(F)cc2)CC2(CCCC(COC(=O)NCCc3ccc(Cl)cc3)O2)O1 (some centres not stated)	0.601
CC(=O)Nc1ccc([C@@H]2N[C@H](C(=O)O)CC[C@H]2C)cc1	0.746
CCOC(=O)NN=C1C[C@@H](O)[C@@H](O)[C@@H]2[C@@H]3C(=O)N(c4cccc(Oc5ccccc5)c4)C(=O)[C@@H]3CC[C@H]12	0.933
Cc1ccc(S(=O)(=O)N[C@H]2COC(=O)CC=C[C@H](C)[C@@H](NS(=O)(=O)c3ccc(C)cc3)COC(=O)CC=C[C@@H]2C)cc1	0.649
CC1O[C@H]2C3=C(C(=O)[C@@H]4O[C@@H]4[C@H]3O)[C@@H]1C1[C@@H](C)OC=C3[C@H](O)C4O[C@@H]4C(=NOCc4ccccc4)[C@]312 (some centres not stated)	1.66
C[C@@H](c1ccccc1)N1C(=O)[C@H]2[C@H]3[C@H](O)[C@H](O)CC(=NO[C@@H]4O[C@H](CO)[C@@H](O)[C@H](O)[C@H]4O)[C@@H]3CC[C@H]2C1=O	1.1
CON=C(C)CCC(=O)OC[C@H]1O[C@H](c2ccccc2)C=C[C@@H]1Oc1ccc(OC)cc1	0.0952

Structure (SMILES)	composite z-score
COC(=O)[C@H](C)NC(=O)CCC1CC(OC(=O)NCc2ccc3c(c2)OCO3)CC2(CCCC(COC(=O)NCC(c3ccccc3)c3ccccc3)O2)O1 (some centres not stated)	0.0104
COC(=O)[C@H](C)NC(=O)CCC1CC(OC(=O)NCCc2ccc(F)cc2)CC2(CCCC(COC(=O)NCCC(C)C)O2)O1 (some centres not stated)	-0.184
O=C1[C@H]2[C@H]3[C@H](O)[C@H](O)CC(=NOCc4ccccc4)[C@@H]3CC[C@H]2C(=O)N1c1ccc(F)cc1F	-0.111
CC(C)=CCCC(C)=CCON=C1C[C@@H](O)[C@@H](O)[C@@H]2[C@@H]3C(=O)N(C4CCCCC4)C(=O)[C@@H]3CC[C@@H]12	0.184
CC(C)CON=C1C[C@@H](O)[C@@H](O)[C@@H]2[C@@H]3C(=O)N(Cc4ccc5c(c4)OCO5)C(=O)[C@@H]3CC[C@H]12	0.217
CCOC(=O)[C@H](Cc1ccccc1)NC(=O)CCC1CC(OC(=O)NCc2ccc3c(c2)OCO3)CC2(CCCC(COC(=O)NCCc3ccccc3OC)O2)O1 (some centres not stated)	0.479
Cc1cc2c(c(=O)o1)[C@@H](O)[C@H]1O[C@H]1C2=O	0.102
CC(=O)O[C@H]1C2=CO[C@H](C)[C@H]3[C@H]4C5=C([C@H](O)[C@H]6O[C@H]6C5=O)[C@H](OC4C)[C@@]23C(=O)[C@@H]2O[C@@H]21 (some centres not stated)	-0.119
CCOC(=O)[C@H](Cc1ccccc1)NC(=O)CCC1CC(OC(=O)NCc2cccc3ccccc23)CC2(CCCC(COC(=O)NCc3ccccc3)O2)O1 (some centres not stated)	-0.347
CO[C@@H]1COC(=O)[C@@H](C)COC(=O)[C@@H](C)NC(=O)CC=C[C@@H]1C	1.65
CCOC(=O)[C@H](Cc1ccccc1)NC(=O)CCC1CC(OC(=O)NCc2ccc3c(c2)OCO3)CC2(CCCC(COC(=O)NCCC(C)C)O2)O1 (some centres not stated)	0.399
COc1ccc(COC(=O)NN=C2C[C@@H](O)[C@@H](O)[C@@H]3[C@@H]4C(=O)N(C5CCCCC5)C(=O)[C@@H]4CC[C@H]23)cc1	-0.0324
CCC1=NOC(CCC2CC(OC(=O)NCc3cccc4c3OCO4)CC3(CCCC(COC(=O)NCCc4ccccc4OC)O3)O2)C1 (configuration not stated)	-0.0106
COC(=O)CC=C[C@@H](C)[C@@H](C=NO[C@@H]1O[C@H](COC(C)=O)[C@@H](OC(C)=O)[C@H](OC(C)=O)[C@H]1OC(C)=O)NS(=O)(=O)c1ccc(C)cc1	0.514
CCOC(=O)[C@H](CC(C)C)NC(=O)CCC1CC(OC(=O)NCc2ccc3c(c2)OCO3)CC2(CCCC(COC(=O)NCCCN3CCCC3=O)O2)O1 (some centres not stated)	0.232
O=C1C2=CC[C@H]3C(=O)N(c4cccc(Oc5ccccc5)c4)C(=O)[C@H]3[C@H]2[C@H](O)[C@@H]2O[C@H]12	0.181
COC(=O)[C@H](C)NC(=O)CCC1CC(OC(=O)NCc2ccc3c(c2)OCO3)CC2(CCCC(COC(=O)NCc3cccc(C(F)(F)F)c3)O2)O1 (some centres not stated)	0.703
CO[C@H]1COC(=O)CC=C[C@H](C)[C@@H](OC)COC(=O)[C@@H](C)NC(=O)CC=C[C@@H]1C	3.05
